Data on 32 compounds can be found in PubChem BioAssay (NCATS).

Inconclusive results are not listed. Where a call stands in place of a potency, no number is given. Active and inactive are the calls of the source. The call rests on the fitted dose curve; in most records, active means well fitted curve in the direction sought with a large enough effect; inconclusive means small, poorly fitted or top-dose-only effect, or another doubt; inactive means no such curve, though single readings can be large; an effect the other way counts as inactive or inconclusive.

One assay is described as follows: qHTS assay to identify small molecule inhibitors of chordoma cells - UCH-1 (AID 1259355). Further: nearly all actives have a fitted effect of over 55% in size. Further: potency means the concentration at half of the fitted maximal effect. Particulars: UCH-1 chordoma viability, CellTiter-Glo, 48 h, combination, with auranofin plus four topoisomerase inhibitors; series mostly up to 46.1 µM. The essentials: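 A 48hr growth-inhibition format: each drug tested at 15 concentrations together with added auranofin, camptothecin, doxorubicin, rubitecan and topotecan, with cell viability quantified as CellTiter-Glo luminescence.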
For orientation: qHTS replaces the single test concentration by a dilution series.
Regarding `CC(=O)N[C@@H](CS)C(=O)O`, the Potency result is “inactive”. On the same count and under the same terms, in the case of `O=C(O)Cc1cccc2ccccc12` it was “inactive”; in that of `C[C@@H](O)[C@H]1C(=O)N2C(C(=O)O)=C(S[C@@H]3CN[C@H](C(=O)N(C)C)C3)[C@H](C)[C@H]12`, “inactive”; in that of `CC(=O)O[C@]1(C(C)=O)CC[C@H]2[C@@H]3C=C(Cl)C4=CC(=O)[C@@H]5C[C@@H]5[C@]4(C)[C@H]3CC[C@@]21C`, “inactive”. In the case of `Cc1cccc(C)c1OCC(C)N` (centres undefined), the Potency entry was “inactive”. Regarding `O=C1NC(=O)C(c2ccccc2)(c2ccccc2)N1`, the Potency entry was “inactive”.

As for `COC(=O)[C@@H]1[C@H]2C[C@H]3c4[nH]c5ccccc5c4CCN3C[C@@H]2CC[C@@H]1O`, the Potency entry was “inactive”.

Turning to `NCCS`, the Potency entry was “inactive”. Still for that read-out and setting: the result for `CC1=C(/C=C/C(C)=C/C=C/C(C)=C/C(=O)Nc2ccc(O)cc2)C(C)(C)CCC1` reads “inactive”.

Consider `Clc1ccc(Cn2c(CN3CCCC3)nc3ccccc32)cc1`, for which the Potency entry is “inactive”.

In the case of `COc1ccccc1N1CCN(CCCNc2cc(=O)n(C)c(=O)n2C)CC1`, the Potency result was “inactive”.

Consider `CCCCC1C(=O)N(c2ccccc2)N(c2ccccc2)C1=O`, for which the Potency entry was “inactive”.

On to `CC[C@]1(O)C[C@@H]2CN(CCc3c([nH]c4ccccc34)[C@@](C(=O)OC)(c3cc4c(cc3OC)N(C)[C@H]3[C@@](O)(C(=O)OC)[C@H](OC(C)=O)[C@]5(CC)C=CCN6CC[C@]43[C@@H]65)C2)C1`, for which the Potency is 5.62 µM (active). Consider `CCCNC(=O)NS(=O)(=O)c1ccc(Cl)cc1`, for which the Potency entry is “inactive”. Regarding `O=c1[nH]cnc2c1ncn2[C@H]1CC[C@@H](CO)O1`, the Potency result is “inactive”. With `CC(C)NCC(O)COc1cccc2[nH]ccc12` (centres undefined), the Potency entry was “inactive”. In the case of `O=C(O)CCc1nc(-c2ccccc2)c(-c2ccccc2)o1`, the Potency result is “inactive”. Still for that read-out and setting: the result for `C[N+](C)(C)CCCCCC[N+](C)(C)C` reads “inactive”; that for `CN(C)CCC(c1ccccc1)c1ccccn1` (centres undefined), “inactive”.

A further assay can be described thus: qHTS assay to identify small molecule inhibitors of chordoma cells - UCH-2 (AID 1259356). Particulars: UCH-2 chordoma viability, CellTiter-Glo ATP luminescence, 48 h; series mostly up to 46.1 µM.
Take `CC(=O)N[C@@H](CS)C(=O)O`: the compound was classed as inactive. Same read-out and setting: in the case of `O=C(O)Cc1cccc2ccccc12` it was “inactive”; in that of `CC(C)(C)c1ccc(C(O)CCCN2CCC(C(O)(c3ccccc3)c3ccccc3)CC2)cc1` (centres undefined), “inactive”. On the same count and under the same terms, the result for `C[C@@H](O)[C@H]1C(=O)N2C(C(=O)O)=C(S[C@@H]3CN[C@H](C(=O)N(C)C)C3)[C@H](C)[C@H]12` reads “inactive”. On the same count and under the same terms, in the case of `CC(=O)O[C@]1(C(C)=O)CC[C@H]2[C@@H]3C=C(Cl)C4=CC(=O)[C@@H]5C[C@@H]5[C@]4(C)[C@H]3CC[C@@]21C` it was “inactive”. Regarding `Cc1cccc(C)c1OCC(C)N` (centres undefined), the outcome was inactive.

For `COCCCCC(=NOCCN)c1ccc(C(F)(F)F)cc1`, the result was inactive. Same read-out and setting: the result for `O=C1NC(=O)C(c2ccccc2)(c2ccccc2)N1` reads “inactive”; that for `COC(=O)[C@@H]1[C@H]2C[C@H]3c4[nH]c5ccccc5c4CCN3C[C@@H]2CC[C@@H]1O`, “inactive”; that for `NCCS`, “inactive”. For `CC1=C(/C=C/C(C)=C/C=C/C(C)=C/C(=O)Nc2ccc(O)cc2)C(C)(C)CCC1`, the compound was called inactive. Same read-out and setting: in the case of `Clc1ccc(Cn2c(CN3CCCC3)nc3ccccc32)cc1` it was “inactive”; in that of `COc1ccccc1N1CCN(CCCNc2cc(=O)n(C)c(=O)n2C)CC1`, “inactive”; in that of `CCCCC1C(=O)N(c2ccccc2)N(c2ccccc2)C1=O`, “inactive”. Still for that read-out and setting: the result for `CC[C@]1(O)C[C@@H]2CN(CCc3c([nH]c4ccccc34)[C@@](C(=O)OC)(c3cc4c(cc3OC)N(C)[C@H]3[C@@](O)(C(=O)OC)[C@H](OC(C)=O)[C@]5(CC)C=CCN6CC[C@]43[C@@H]65)C2)C1` reads “inactive”; that for `CCCNC(=O)NS(=O)(=O)c1ccc(Cl)cc1`, “inactive”; that for `O=c1[nH]cnc2c1ncn2[C@H]1CC[C@@H](CO)O1`, “inactive”. On the same count and under the same terms, the result for `CC(C)NCC(O)COc1cccc2[nH]ccc12` (centres undefined) reads “inactive”; that for `O=C(O)CCc1nc(-c2ccccc2)c(-c2ccccc2)o1`, “inactive”; that for `C[N+](C)(C)CCCCCC[N+](C)(C)C`, “inactive”.

Regarding `CC/C(=C(\c1ccccc1)c1ccc(OCCN(C)C)cc1)c1ccccc1`, the call was inactive. The same measure, in the same setting: the result for `CN(C)CCC(c1ccccc1)c1ccccn1` (centres undefined) reads “inactive”.

The nature of the next assay: Identifying Small Molecule Inhibitors of Pancreatic Cancer Stem Cells (A2780, Spheroid) (AID 1259357). Further: potency means the concentration at half of the fitted maximal effect.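 Further: spheroids pre-formed over 14 days in stem cell medium on hydrogel; compound exposure lasted 48 h before the ATP luminescence read.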 The following applies: Potency: A2780 spheroid viability; series mostly up to 46.1 µM. The essentials:
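Spheroids grown 14 days in stem cell media on hydrogel-coated nonadherent plates; 2D lines seeded directly. Compounds added after 4 h attachment, 48 h at 37C, 5% CO2; CellTiter-Glo luminescence normalized to DMSO (no inhibition) and no-cell wells (full inhibition).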
As to `COc1ncc(-c2ccc3nccc(-c4ccnnc4)c3c2)cc1NS(=O)(=O)c1ccc(F)cc1F`, the Potency was 0.132 µM (active). The same measure, in the same setting: the result for `OC[C@H]1O[C@@H](n2cnc3c2NC=NC[C@@H]3O)C[C@H]1O` reads “inactive”. On the same count and under the same terms, the result for `COc1cc(Nc2ncc(F)c(Nc3ccc4c(n3)NC(=O)C(C)(C)O4)n2)cc(OC)c1OC` reads “inactive”.

The next assay can be described thus: Identifying Small Molecule Inhibitors of Pancreatic Cancer Stem Cells (SN12C, Adherent) (AID 1259358).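 Further: cell survival measured after 48 h of compound exposure.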 Further: potency means the concentration at half of the fitted maximal effect. Particulars: viability/growth inhibition; series mostly up to 46.1 µM. The essentials: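 Viability is scored by CellTiter-Glo luminescence 48 h after dosing, expressed as percent activity against vehicle and no-cell references. Spheroid formats rely on cells cultured 14 days in stem cell media beforehand.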
With `COc1ncc(-c2ccc3nccc(-c4ccnnc4)c3c2)cc1NS(=O)(=O)c1ccc(F)cc1F`, the Potency entry was “inactive”. Turning to `CC(C)(C(=O)NCC(F)(F)C(F)(F)F)C(=O)N[C@@H]1C(=O)Nc2ccccc2-c2ccccc21`, the Potency result was “inactive”. As for `CS(=O)c1ccc(-c2nc(-c3ccc(F)cc3)c(-c3ccncc3)[nH]2)cc1` (centres undefined), the Potency result was “inactive”. Take `COc1ccc(C2CC(c3ccccc3)=NN2c2ccc(S(N)(=O)=O)cc2)cc1` (centres undefined): the Potency result was “inactive”. The same measure, in the same setting: in the case of `N#Cc1ccc(NC(=O)Nc2ccccc2Br)c2n[nH]nc12` it was “inactive”.

Turning to `CC1=C(/C=C/C(C)=C/C=C/C(C)=C/C(=O)Nc2ccc(O)cc2)C(C)(C)CCC1`, the Potency result is “inactive”. On the same count and under the same terms, the result for `CO[C@H]1C[C@@H]2CC[C@@H](C)[C@@](O)(O2)C(=O)C(=O)N2CCCC[C@@H]2C(=O)O[C@H]([C@H](C)C[C@@H]2CC[C@H](OCCO)[C@H](OC)C2)CC(=O)[C@H](C)C=C(C)[C@@H](O)[C@@H](OC)C(=O)[C@H](C)C[C@H](C)C=CC=CC=C1C` reads 18.7 µM (active); that for `COc1cccc2c1CCCC2CCCN1CCN(C2CCCCC2)CC1` (centres undefined), 16.6 µM (active). Still for that read-out and setting: the result for `OC[C@H]1O[C@@H](n2cnc3c2NC=NC[C@@H]3O)C[C@H]1O` reads “inactive”; that for `O=C(N[C@@H](c1ccccc1)[C@@H]1CCCCN1)c1cccc(C(F)(F)F)c1Cl`, “inactive”.
